Experimental findings from the supplement of paper PMC11417369 are described below.

± gives the standard deviation of the averaged measurements. The full ranking holds about 25,000 sequences; the median of “ln(normalized median fluorescence intensity)” is about 7.9, and the highest 2% start at about 11. Shown is part of a subset that was picked to be rich in the highest values.

The experiment deals with PfAP2-I AP2 domain 3 (GST-tagged). The experiment is described as follows: gcPBM binding intensity (ln(normalized median fluorescence intensity)); higher = stronger DNA binding. The method in brief:
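GST-tagged P. falciparum DNA-binding domains, expressed in E. coli (about 25 μg on average), were applied for 1 h to an Agilent 4 × 180k array of primer-extended double-stranded 36-bp intergenic genomic probes plus negative controls. The binding buffer was 1× PBS with 1% milk, 0.2 mg/ml BSA, 0.5% salmon testes DNA and 0.03% Triton X-100. Bound protein was detected with Alexa488 anti-GST antibody and scanned at 488 nm. Binding intensity is the highest Masliner-normalised natural-log median intensity across replicate spots of either probe orientation.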
On to “AAAAAAAAAAAAAGTGCACACTTTTAATATAAATAT [CACACA_site3314]”, for which the “gcPBM binding intensity (ln)” value was found to be 10 ± 0.35.
As for “GATATACAATTTAAGTGTACTATAATAAAATATATA [XGTACX_site3013]”, the “gcPBM binding intensity (ln)” value was determined as 7.79 ± 0.071.
Under “TATATATATATTTTTTGTACATATTATATAATATAC [XGTACX_site5187]” stands 9.025 ± 0.064; under “TGAACAGACAAATACACACACTCAAAAAAAAAAAAG [CACACA_site7287]”, 7.68 ± 0.45; under “TATTGTATATAATAAACACACAATATTAAAAATATA [CACACA_site1057]”, 7.4 ± 0.52.
Under “TAAATTTTAATATGCACACAAAATGTTATATTAAAA [CACACA_site4366]” stands 9.13 ± 0.35; under “AAAGATGGAGTGATATGTACTGATATATTATTATAT [XGTACX_site6500]”, 7.62 ± 0.67.
Under “TAAAAATATTTTCATTGTACATATATATAAATATAT [XGTACX_site1123]” stands 7.59 ± 0.3; under TTTCAATTTATCAGTGTGCACAAAAATAAAATAAAA, 10.88 ± 0.028; under “ATCATATTTTTATGTGTGCACTTTTTTTTTTTTTTT [GTGCAC_site9555]”, 10.25 ± 0.014.
“ATATAAATATAGTGTGCACACACATAATATATATAT [CACACA_site8713]”: the “gcPBM binding intensity (ln)” value was found to be 9.49 ± 0.11.
Under “AACATTTATATAAAAGAACACACATATAAAATATTA [CACACA_site9199]” stands 7.62 ± 0.61; under TTCTCATTCAAATTAGTGCATTTTTGTTATTACATT, 9.81 ± 0.2.
Take TATTATTCAAAATTTGTGCACAAAATTAAAGGAACA: the “gcPBM binding intensity (ln)” value was 10.8 ± 0.27.
As to “AGCAATTTGGGGTGTACACACACCTTATTTAAATTA [CACACA_site1157]”, the “gcPBM binding intensity (ln)” value stood at 8.23 ± 0.22.
Turning to “ATAATAAATACACTAGTGCAAAATAATATATGTACT [GTGCAC_site9707]”, the “gcPBM binding intensity (ln)” value came out at 10.4 ± 0.22.
The result for “AATAATATATATATATATATATATAGATATGTATAT [GTGCAC_negctrl_site653]” reads 8.04 ± 0.25.
Under “TATATATTAATCAAAGTGCAATAATAAAATAAAAGT [GTGCAC_site9490]” stands 10.8 ± 0.34; under “ATTATATATATGTGCACACAAAAGATATATATATAT [CACACA_site5205]”, 10.2 ± 0.13.
With “AATTAGCTATTTAAAAATATATAAAATTTATATATA [CACACA_negctrl_site390]”, the “gcPBM binding intensity (ln)” value amounted to 7.47 ± 0.2.
For the sequence “ACAAAGTAAAATAATGCATGTAGGTATACATAATTA [TGCATGCA_site607]”, the “gcPBM binding intensity (ln)” value came out at 7.71 ± 0.81.
The result for “AATATATTTTTTTTTTGTACATATTGTAAAATAATA [XGTACX_site6805]” reads 7.83 ± 0.22.
“AAATATTTATAAATTGCACACAAATAATAACATTAT [CACACA_site8737]”: the “gcPBM binding intensity (ln)” value came out at 8.47 ± 0.099.
The result for “GTTCATAAATTAAACACACACACACCCCTGGATACC [CACACA_site3331]” reads 9.115 ± 0.021; that for “AGCAAAACAAAAAAATTAAAATTAACATATAATCAT [GTGCAC_negctrl_site393]”, 7.38 ± 0.62.
Under “AAAATATAAAATAATGCACACATAAACAAAAAATCA [CACACA_site8382]” stands 10.8 ± 0.96.
Turning to TATTTCACTTTTTGTCTGCACTAAAATTTTATGGTA, the “gcPBM binding intensity (ln)” value stood at 9.46 ± 0.32.
Under “AAAAAAAAAAGAAACACACACATATAGATTTATAAC [CACACA_site6927]” stands 7.69 ± 0.69.
Under “TATAAGAATGACAAGTGTACATATCAAATATATTAG [XGTACX_site7113]” stands 7.77 ± 0.38.
AAATATTATAAAAAGGTGCATTTTTATTATATGAGT: the “gcPBM binding intensity (ln)” value amounted to 10.5 ± 0.35.
The result for GAAGTAGATGGAAAAGTGCACTGTAATGGTTATATT reads 10.6 ± 0.035; that for “TTAAAGCACCCATGCACACACACAAAGGAAAAGAAA [CACACA_site233]”, 11.1 ± 0.93.
“TTATATATATATATATATATATATATATATATAAAT [GTGCAC_negctrl_site126]”: the “gcPBM binding intensity (ln)” value was 8.41 ± 0.23.
As for “TTTGTTTTTTTGAGAGTGCAATATATATAAAAAGGG [GTGCAC_site9691]”, the “gcPBM binding intensity (ln)” value came to 11.2 ± 0.64.
“AAAAAATATAATAATTGTACACATGCACACACAAAT [XGTACX_site1563]”: the “gcPBM binding intensity (ln)” value worked out at 8.25 ± 0.48.
The result for “TATAATATTAATGACTGTACTCATACGTATATTTAT [XGTACX_site5493]” reads 7.79 ± 0.3.
As to “TTTCTCCATATTAAAGTGCATTAATAACAAAAATAA [GTGCAC_site9934]”, the “gcPBM binding intensity (ln)” value was 11.4 ± 0.81.
Under “CCATTTGATAATAATGCACACCACATATATTTATAT [CACACA_site9002]” stands 11 ± 0.4; under “ATGTTAATAACTTGTGGTACTGTTATAATTTAGTAA [XGTACX_site2114]”, 7.71 ± 0.42; under “CTCTATAAATGCTGCACACACATTTAATTATTTAAG [CACACA_site2582]”, 9.045 ± 0.064.
On to “ATATATATATATATATGTACATATTGTATTAATTAT [XGTACX_site1919]”, for which the “gcPBM binding intensity (ln)” value was 9.31 ± 0.11.
Take “TAACTTAATTTTAATGCACACAATTTATATATATAT [CACACA_site6022]”: the “gcPBM binding intensity (ln)” value was found to be 11.2 ± 0.52.
Under “TAAATAAAAAAAAAAAGTACATACATACAAACATAT [XGTACX_site4427]” stands 7.79 ± 0.47; under “ATTTCCTTTTGTTTCAGTACATAATTTTTTTTTTTT [XGTACX_site4842]”, 7.88 ± 0.62.
“AATAATCTATATTGTACACACAAAATGGGAAAAAAA [CACACA_site6969]”: the “gcPBM binding intensity (ln)” value stood at 8.11 ± 0.73.
Take “ATCCTGAACAGAATATGTATAAACAGAAGGAAACAA [CACACA_negctrl_site1805]”: the “gcPBM binding intensity (ln)” value was 7.92 ± 0.54.
